# Inconclusive results are not listed. Calls of active or inactive are those of the source. The calls were made as follows: active = hit-call score of the fitted dose curve at least 0.9, where 1 is the maximum; inconclusive = response in the unintended direction; inactive = score below 0.9.
# Columns and labels:
# [1] = biological target: Estrogen receptor (Homo sapiens) + Estrogen receptor beta (Homo sapiens) (UniProt P03372+Q92731); experiment: OT_ER_ERaERb_1440: Odyssey Thera (OT) 24-hour HEK293T Protein-Complementation Assay for Estrogen Receptor-alpha/-beta Homodimer (AID 2283356);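 also: heteromer of ER alpha and ER beta binding domains; hits raise reporter fluorescence and both agonists and antagonists give an increase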
# How it was run: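 Fragment complementation between ER alpha (310-547) and ER beta (263-489) ligand-binding domains in HEK293T cells; signal read 24 h post-dosing by laser scanning cytometer. Gain of fluorescence relative to DMSO fitted.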
# [2] = biological target: Estrogen receptor beta (Homo sapiens) (UniProt Q92731); experiment: OT_ER_ERbERb_0480: Odyssey Thera (OT) 8-hour HEK293T Protein-Complementation Assay for Estrogen Receptor-beta/-beta Homodimer (AID 2283357);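 also: active means signal gain over DMSO baseline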
# How it was run: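 Fluorescence intensity, nuclear for agonists and nuclear plus cytoplasmic for antagonists, was quantified by laser scanning cytometry versus vehicle after 8 h treatment. The cells were HEK293T stably carrying ER beta LBD fragment-complementation partners.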
# [3] = biological target: guinea pig Sigma Receptor, Non-selective Binding, SIGMAR1 (gene 100135589) (UniProt Q60492); experiment: NVS_OR_gSIGMA_NonSelective: NovaScreen (NVS) Nuclear Receptor Binding Assay for guinea pig Sigma Receptor, Non-selective Binding (AID 2283367)
# How it was run: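 Radioligand displacement on guinea pig brain membranes, read by filter-based scintillation counting 1 h after dosing. Loss of signal versus DMSO; initial duplicate single-point screen at 25 uM, actives followed in concentration series.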
# [4] = biological target: PGR (gene 5241) (UniProt P06401); experiment: NVS_NR_hPR: NovaScreen (NVS) Nuclear Receptor Binding Assay for human Progestron Receptor (PR) (AID 2283360);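 also: active means loss of bound radioligand signal versus DMSO baseline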
# How it was run: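 Radioligand competition binding on receptor extracted from T47D cells, read by scintillation counting 18 h after dosing. Loss of signal versus DMSO; primary screen in duplicate at 25 uM, actives followed in concentration series.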
# [5] = biological target: human Thyroid Receptor Alpha (TRa), THRA (gene 7067) (UniProt P10827); experiment: NVS_NR_hTRa_Antagonist: NovaScreen (NVS) Nuclear Receptor Binding Assay for human Thyroid Receptor Alpha Antagonism (TRa) (AID 2283362);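 also: activity is loss of signal relative to DMSO baseline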
# How it was run: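 Actives from a duplicate 25 uM single-point screen were retested in concentration series. The cell-free antagonist-format binding assay was read by AlphaLISA chemiluminescence at 1 h, scored as signal loss relative to DMSO.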
# [6] = test system: guinea pig Dopamine Transporter (DAT), gene 100714898; experiment: NVS_TR_gDAT: NovaScreen (NVS) Transporter Assay for guinea pig Dopamine Transporter (DAT) (AID 2283369);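 also: active compounds lower bound radioligand signal relative to DMSO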
# How it was run: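 Radioligand displacement on membranes from guinea pig striatum, 2 h exposure, bound label counted by filtration and scintillation. Tested at 25 uM in duplicate, then actives in concentration series to 50 uM; DMSO as negative control.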
# [7] = biological target: human Dopamine Transporter (DAT), SLC6A3 (gene 6531) (UniProt Q01959); experiment: NVS_TR_hDAT: NovaScreen (NVS) Transporter Assay for human Dopamine Transporter (DAT) (AID 2283374);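 also: activity means loss of bound radioligand signal relative to DMSO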
# How it was run: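 Cell-free radioligand displacement binding at human DAT, 1 h after dosing, with filtration and scintillation counting. Primary screen in duplicate at 25 uM, actives then in concentration series. Loss of bound signal versus DMSO scored.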
# [8] = biological target: rat Serotonin Transporter (SERT), Slc6a4 (gene 25553) (UniProt P31652); experiment: NVS_TR_rSERT: NovaScreen (NVS) Transporter Assay for rat Serotonin Transporter (SERT) (AID 2283375)
# How it was run: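 Radioligand binding with competitive displacement on rat forebrain membrane preparations, counted by filtration and scintillation after 1 h. Primary single-point duplicates at 25 uM; active chemicals followed up in concentration-response. DMSO served as baseline.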
# [9] = biological target: Nuclear receptor subfamily 1 group I member 2 (Homo sapiens) (UniProt O75469); experiment: NVS_NR_hPXR: NovaScreen (NVS) Nuclear Receptor Binding Assay for human Pregnane X Receptor (PXR) (AID 2283365);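 also: a drop in FRET signal versus DMSO baseline means the compound binds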
# How it was run: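 Human PXR binding measured by TR-FRET in a cell-free format, 2 h exposure. Single-concentration duplicates at 25 uM preceded concentration-response retests of actives; endpoint fitted positively relative to DMSO, loss of signal indicating binding.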
# [10] = biological target: Peroxisome proliferator-activated receptor gamma (Homo sapiens) (UniProt P37231); experiment: NVS_NR_hPPARg: NovaScreen (NVS) Nuclear Receptor Binding Assay for human Peroxisome Proliferator-activated Receptor gamma (PPARg) (AID 2283370)
# How it was run: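 Fluorescence polarization readout of ligand binding to extracted human PPARg, measured at 2 h. Duplicate single-point screen at 25 uM, then concentration-series retesting; activity defined as signal loss versus DMSO.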
# [11] = biological target: Glucocorticoid receptor (Homo sapiens) (UniProt P04150); experiment: NVS_NR_hGR: NovaScreen (NVS) Nuclear Receptor Binding Assay for human Glucocorticoid Receptor (GR) (AID 2283363)
# How it was run: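 Cell-free radioligand displacement assay on extracted human GR, read 16 h after dosing by filter-based scintillation counting. Screened in duplicate at 25 uM, then concentration series for actives; loss of signal versus DMSO baseline.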
# [12] = biological target: human Norepinephrine Transporter (NET), SLC6A2 (gene 6530) (UniProt P23975); experiment: NVS_TR_hNET: NovaScreen (NVS) Transporter Assay for human Norepinephrine Transporter (NET) (AID 2283377)
# How it was run: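 Cell-free radioligand binding using CHO-derived membrane protein expressing human NET, read by filter scintillation counting 1 h after dosing; loss of signal vs DMSO. Initial duplicate screen at 25 uM, actives retested in concentration series.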
# [13] = biological target: human Serotonin Transporter (SERT), SLC6A4 (gene 6532) (UniProt P31645); experiment: NVS_TR_hSERT: NovaScreen (NVS) Transporter Assay for human Serotonin Transporter (SERT) (AID 2283372)
# How it was run: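 Radioligand binding to native SERT in human platelet membranes, read by filter-based scintillation counting 1 h after dosing. Primary screen in duplicate at 25 uM; actives followed up in concentration series; loss of signal versus DMSO baseline.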
# [14] = biological target: human Peroxisome Proliferator-activated Receptor alpha (PPARa), PPARA (gene 5465) (UniProt Q07869); experiment: NVS_NR_hPPARa: NovaScreen (NVS) Nuclear Receptor Binding Assay for human Peroxisome Proliferator-activated Receptor alpha (PPARa) (AID 2283359);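 also: activity means loss of TR-FRET signal versus DMSO baseline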
# How it was run: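 Cell-free TR-FRET binding assay with extracted PPARα protein, read 1 h after dosing. Primary screen in duplicate at 25 uM, with actives retested in concentration series. Loss of signal versus DMSO.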
# [15] = biological target: Retinoic acid receptor alpha (Homo sapiens) (UniProt P10276); experiment: NVS_NR_hRAR_Antagonist: NovaScreen (NVS) Nuclear Receptor Binding Assay for human Retinoic Acid Alpha Receptor Antagonism (RAR) (AID 2283358)
# How it was run: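 Cell-free TR-FRET binding assay with extracted human RARalpha in antagonist mode, read 2 h after dosing. Loss of signal was fitted relative to DMSO; the primary screen used 25 uM in duplicate, with concentration series on follow-up.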
# [16] = test system: rat Norepinephrine Transporter (NET), gene 83511; experiment: NVS_TR_rNET: NovaScreen (NVS) Transporter Assay for rat Norepinephrine Transporter (NET) (AID 2283373)
# How it was run: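 Rat forebrain membranes; radioligand binding measured by filter-based scintillation counting 1 hour after dosing. Loss of specific binding versus DMSO baseline scored; primary screen in duplicate at 25 uM, actives followed up in concentration series.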
# Sequence of guinea pig Sigma Receptor, Non-selective Binding, SIGMAR1 (gene 100135589) (Q60492 whole entry, looked up): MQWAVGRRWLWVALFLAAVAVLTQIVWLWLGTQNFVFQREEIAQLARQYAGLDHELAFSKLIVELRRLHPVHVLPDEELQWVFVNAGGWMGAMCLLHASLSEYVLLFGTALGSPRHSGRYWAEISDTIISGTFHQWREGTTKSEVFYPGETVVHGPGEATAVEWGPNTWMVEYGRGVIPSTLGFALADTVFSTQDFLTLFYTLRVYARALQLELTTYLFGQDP
# Sequence of Glucocorticoid receptor (Homo sapiens) (P04150 whole entry, looked up): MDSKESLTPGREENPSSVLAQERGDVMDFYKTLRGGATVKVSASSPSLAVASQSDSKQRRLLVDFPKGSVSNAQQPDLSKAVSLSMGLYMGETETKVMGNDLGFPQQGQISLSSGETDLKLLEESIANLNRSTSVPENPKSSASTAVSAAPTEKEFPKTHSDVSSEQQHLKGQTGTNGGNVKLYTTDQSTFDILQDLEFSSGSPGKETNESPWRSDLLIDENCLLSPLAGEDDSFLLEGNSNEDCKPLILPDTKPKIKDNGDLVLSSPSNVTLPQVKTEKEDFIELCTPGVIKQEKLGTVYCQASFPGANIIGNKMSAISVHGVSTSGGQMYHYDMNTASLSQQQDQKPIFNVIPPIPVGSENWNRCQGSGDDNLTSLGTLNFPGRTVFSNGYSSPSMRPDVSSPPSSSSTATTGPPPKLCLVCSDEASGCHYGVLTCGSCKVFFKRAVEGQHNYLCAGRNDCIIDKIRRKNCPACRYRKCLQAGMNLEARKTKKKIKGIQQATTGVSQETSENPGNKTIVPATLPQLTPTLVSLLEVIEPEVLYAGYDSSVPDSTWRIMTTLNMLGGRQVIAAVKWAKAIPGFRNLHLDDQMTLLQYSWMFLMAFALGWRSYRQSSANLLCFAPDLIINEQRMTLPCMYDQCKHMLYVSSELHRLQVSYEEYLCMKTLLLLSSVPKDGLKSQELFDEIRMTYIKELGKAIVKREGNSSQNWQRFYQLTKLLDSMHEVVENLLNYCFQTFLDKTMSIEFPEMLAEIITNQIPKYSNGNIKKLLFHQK
# Sequence of rat Serotonin Transporter (SERT), Slc6a4 (gene 25553) (P31652 whole entry, looked up): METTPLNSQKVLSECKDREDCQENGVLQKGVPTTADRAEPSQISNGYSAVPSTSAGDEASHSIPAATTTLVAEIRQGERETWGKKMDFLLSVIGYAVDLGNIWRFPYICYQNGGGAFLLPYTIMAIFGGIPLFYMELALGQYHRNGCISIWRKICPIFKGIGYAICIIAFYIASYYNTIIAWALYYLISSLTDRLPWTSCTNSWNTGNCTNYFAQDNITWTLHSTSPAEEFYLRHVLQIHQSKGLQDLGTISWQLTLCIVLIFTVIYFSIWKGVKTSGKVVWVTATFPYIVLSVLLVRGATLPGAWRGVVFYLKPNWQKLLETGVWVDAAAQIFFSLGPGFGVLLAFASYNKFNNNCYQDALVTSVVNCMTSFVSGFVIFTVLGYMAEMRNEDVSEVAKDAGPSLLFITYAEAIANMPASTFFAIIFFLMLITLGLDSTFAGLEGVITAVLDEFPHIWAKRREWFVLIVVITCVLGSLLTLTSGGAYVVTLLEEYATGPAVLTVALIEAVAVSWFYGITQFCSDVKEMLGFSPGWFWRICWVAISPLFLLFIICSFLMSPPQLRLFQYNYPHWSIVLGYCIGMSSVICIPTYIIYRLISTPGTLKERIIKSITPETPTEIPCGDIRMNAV
# Sequence of Estrogen receptor (Homo sapiens) + Estrogen receptor beta (Homo sapiens) (P03372 whole entry, looked up, the tested form may be a part): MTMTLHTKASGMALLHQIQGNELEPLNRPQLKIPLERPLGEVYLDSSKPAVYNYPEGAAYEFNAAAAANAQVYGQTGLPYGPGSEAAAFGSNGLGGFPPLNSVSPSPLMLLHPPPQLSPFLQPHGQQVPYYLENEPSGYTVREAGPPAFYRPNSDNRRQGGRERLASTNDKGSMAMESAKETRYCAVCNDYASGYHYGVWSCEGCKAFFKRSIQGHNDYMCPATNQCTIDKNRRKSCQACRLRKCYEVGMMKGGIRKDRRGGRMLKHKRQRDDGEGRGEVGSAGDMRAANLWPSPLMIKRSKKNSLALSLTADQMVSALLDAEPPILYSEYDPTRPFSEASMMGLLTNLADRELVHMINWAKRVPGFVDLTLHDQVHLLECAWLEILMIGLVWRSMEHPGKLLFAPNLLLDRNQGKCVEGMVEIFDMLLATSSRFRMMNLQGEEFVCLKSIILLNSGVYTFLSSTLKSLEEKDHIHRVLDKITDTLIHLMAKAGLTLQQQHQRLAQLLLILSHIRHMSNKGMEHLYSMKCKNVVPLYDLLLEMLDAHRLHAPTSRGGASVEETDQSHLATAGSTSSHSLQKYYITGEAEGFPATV
# Sequence of Estrogen receptor (Homo sapiens) + Estrogen receptor beta (Homo sapiens) (Q92731 whole entry, looked up, the tested form may be a part): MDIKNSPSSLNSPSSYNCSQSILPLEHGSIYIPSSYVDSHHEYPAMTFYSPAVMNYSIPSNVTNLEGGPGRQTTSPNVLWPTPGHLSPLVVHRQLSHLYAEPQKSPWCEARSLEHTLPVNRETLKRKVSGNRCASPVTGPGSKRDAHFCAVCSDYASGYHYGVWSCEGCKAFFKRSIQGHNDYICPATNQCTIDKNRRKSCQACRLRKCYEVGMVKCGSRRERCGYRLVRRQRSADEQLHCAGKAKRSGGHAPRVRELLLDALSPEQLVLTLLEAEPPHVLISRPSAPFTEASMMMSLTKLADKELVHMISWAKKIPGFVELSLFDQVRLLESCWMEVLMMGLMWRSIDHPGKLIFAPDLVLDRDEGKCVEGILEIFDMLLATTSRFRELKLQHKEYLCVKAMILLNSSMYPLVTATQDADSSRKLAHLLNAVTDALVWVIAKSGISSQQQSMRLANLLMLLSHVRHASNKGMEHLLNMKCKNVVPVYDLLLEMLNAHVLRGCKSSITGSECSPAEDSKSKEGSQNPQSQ
# Sequence of human Dopamine Transporter (DAT), SLC6A3 (gene 6531) (Q01959 whole entry, looked up): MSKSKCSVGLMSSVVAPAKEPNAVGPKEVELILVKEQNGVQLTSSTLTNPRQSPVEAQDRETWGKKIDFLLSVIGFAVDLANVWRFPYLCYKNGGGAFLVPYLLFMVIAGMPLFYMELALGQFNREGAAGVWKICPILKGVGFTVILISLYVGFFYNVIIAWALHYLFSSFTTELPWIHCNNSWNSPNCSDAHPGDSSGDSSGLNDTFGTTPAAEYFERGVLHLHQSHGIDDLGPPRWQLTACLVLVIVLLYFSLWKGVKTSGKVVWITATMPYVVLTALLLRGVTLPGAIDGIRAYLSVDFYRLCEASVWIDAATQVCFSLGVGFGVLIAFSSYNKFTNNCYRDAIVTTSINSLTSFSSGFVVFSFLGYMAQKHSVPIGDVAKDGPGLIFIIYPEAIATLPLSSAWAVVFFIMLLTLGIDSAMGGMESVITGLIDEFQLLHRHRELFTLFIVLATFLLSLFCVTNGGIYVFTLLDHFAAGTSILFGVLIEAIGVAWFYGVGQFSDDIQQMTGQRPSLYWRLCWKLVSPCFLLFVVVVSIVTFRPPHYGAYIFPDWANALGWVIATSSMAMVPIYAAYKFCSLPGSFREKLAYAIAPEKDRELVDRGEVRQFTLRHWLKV
# Sequence of human Peroxisome Proliferator-activated Receptor alpha (PPARa), PPARA (gene 5465) (Q07869 whole entry, looked up): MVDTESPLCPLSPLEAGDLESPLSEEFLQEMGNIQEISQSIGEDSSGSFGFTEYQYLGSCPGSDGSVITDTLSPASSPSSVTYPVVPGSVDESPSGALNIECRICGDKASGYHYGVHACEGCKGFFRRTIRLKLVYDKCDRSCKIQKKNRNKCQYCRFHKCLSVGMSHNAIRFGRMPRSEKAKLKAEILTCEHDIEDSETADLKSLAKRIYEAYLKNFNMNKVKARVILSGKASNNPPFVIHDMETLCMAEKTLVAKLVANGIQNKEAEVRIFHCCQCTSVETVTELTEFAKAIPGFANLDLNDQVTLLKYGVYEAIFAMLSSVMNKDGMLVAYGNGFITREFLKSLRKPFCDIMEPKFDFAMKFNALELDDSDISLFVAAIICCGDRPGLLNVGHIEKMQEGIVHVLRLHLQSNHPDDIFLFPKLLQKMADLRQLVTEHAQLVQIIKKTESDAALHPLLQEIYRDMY
# Sequence of Estrogen receptor beta (Homo sapiens) (Q92731 whole entry, looked up, the tested form may be a part): as the sequence (Q92731 whole entry, looked up, the tested form may be a part) above
# Sequence of Peroxisome proliferator-activated receptor gamma (Homo sapiens) (P37231 whole entry, looked up): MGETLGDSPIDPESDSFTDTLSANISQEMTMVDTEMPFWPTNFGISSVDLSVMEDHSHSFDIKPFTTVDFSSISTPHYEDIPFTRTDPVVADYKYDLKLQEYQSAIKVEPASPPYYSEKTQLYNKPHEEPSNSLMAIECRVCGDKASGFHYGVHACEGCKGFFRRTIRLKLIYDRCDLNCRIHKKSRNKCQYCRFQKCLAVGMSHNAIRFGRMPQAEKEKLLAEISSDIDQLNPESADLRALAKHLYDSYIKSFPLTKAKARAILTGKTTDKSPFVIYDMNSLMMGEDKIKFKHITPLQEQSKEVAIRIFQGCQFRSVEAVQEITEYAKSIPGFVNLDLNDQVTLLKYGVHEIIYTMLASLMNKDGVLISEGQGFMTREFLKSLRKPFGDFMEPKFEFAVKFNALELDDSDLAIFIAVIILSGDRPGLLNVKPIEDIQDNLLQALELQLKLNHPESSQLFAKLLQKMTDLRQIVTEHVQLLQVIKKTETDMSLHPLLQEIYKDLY
compound,measurement,setting,value
Cc1cccc([N+](=O)[O-])c1C,outcome,[1],inactive
same,outcome,[2],inactive
same,outcome,[3],inactive
Nc1ccccc1N,outcome,[1],inactive
same,outcome,[4],inactive
Cc1c(C(=O)O)c(O)cc2c1C(=O)c1c(O)c([C@@H]3O[C@H](CO)[C@@H](O)[C@H](O)[C@H]3O)c(O)c(O)c1C2=O,outcome,[1],inactive
same,outcome,[2],inactive
same,AC50,[5],17.3 µM (active)
same,outcome,[6],inactive
same,outcome,[7],inactive
same,outcome,[8],inactive
COC(=O)c1ccc(O)cc1,AC50,[1],74.6 µM (active)
same,AC50,[2],63.3 µM (active)
same,outcome,[4],inactive
same,outcome,[7],inactive
CCCCN(CCCC)CCCC,outcome,[1],inactive
same,outcome,[2],inactive
same,AC50,[7],16.7 µM (active)
CC(C)c1ccc(C(=O)N=C(N)N)cc1S(C)(=O)=O,outcome,[1],inactive
same,outcome,[2],inactive
same,outcome,[9],inactive
same,outcome,[10],inactive
CC(=O)C(C)=CC1C(C)=CCCC1(C)C (configuration not stated),outcome,[10],inactive
COc1cc(S(=O)(=O)O)c(C)cc1N=Nc1c(O)ccc2cc(S(=O)(=O)O)ccc12,AC50,[4],14.2 µM (active)
same,outcome,[11],inactive
same,outcome,[12],inactive
Cc1oc(-c2ccccc2)nc1CCOc1cccc2c1ccn2CCC(=O)O,outcome,[1],inactive
same,AC50,[3],11 µM (active)
same,AC50,[10],2.27 µM (active)
CCCCc1ccc2c(n1)[C@@H](c1ccc(OC)cc1C[C@H](C)C(=O)O)[C@H](C(=O)O)[C@H]2c1ccc2c(c1)OCO2,outcome,[1],inactive
same,outcome,[11],inactive
same,AC50,[10],5.46 µM (active)
O=[N+]([O-])C(CO)(CO)CO,outcome,[1],inactive
same,outcome,[10],inactive
same,outcome,[13],inactive
CCCCCCCCCCCCCCCCCC(=O)O,AC50,[14],0.608 µM (active)
CC(=O)OC/C=C(\C)CCC=C(C)C,outcome,[9],inactive
same,outcome,[10],inactive
CCCc1cc(=O)[nH]c(=S)[nH]1,outcome,[7],inactive
CNCc1cc(F)ccc1Oc1ccc(Cl)c(Cl)c1,outcome,[1],inactive
same,outcome,[2],inactive
same,outcome,[4],inactive
same,AC50,[8],0.00346 µM (active)
Cc1ccc2ncccc2c1,outcome,[15],inactive
same,outcome,[5],inactive
same,outcome,[7],inactive
Nc1ccc(S(=O)(=O)c2ccc(N)cc2)cc1,outcome,[4],inactive
same,AC50,[6],25 µM (active)
same,AC50,[7],3.85 µM (active)
same,outcome,[12],inactive
CC(=O)OCCOCCOCCOC(C)=O,outcome,[1],inactive
same,outcome,[2],inactive
same,AC50,[9],33.4 µM (active)
NCCO,outcome,[15],inactive
CC(CO)OC(C)CO (configuration not stated) (tested in a mixture with another compound),outcome,[14],inactive
same,outcome,[9],inactive
O=C(N[C@@H](Cc1ccccc1)[C@@H](O)C(=O)N1C[C@@H](O)[C@@H](O)C1)c1cc2cc(Cl)ccc2[nH]1,outcome,[2],inactive
same,outcome,[11],inactive
same,outcome,[10],inactive
same,outcome,[13],inactive
same,AC50,[7],11.5 µM (active)
same,AC50,[8],12.9 µM (active)
CCCCCCC(=O)OCC,outcome,[1],inactive
same,outcome,[2],inactive
same,outcome,[4],inactive
same,outcome,[3],inactive
C=CCOC(=O)c1ccccc1C(=O)OCC=C,outcome,[14],inactive
same,AC50,[10],0.00781 µM (active)
same,AC50,[16],25 µM (active)
CN1CCCC1=O,outcome,[1],inactive
same,AC50,[7],25 µM (active)
NC(=O)Cn1c(=O)cc(CCN2CCN(c3nccc4sccc34)CC2)c2ccc(F)cc21,AC50,[3],2.1 µM (active)
